Screens (PubChem)
Rows were chosen to be rich in hits. Some 2.4% of all compounds tested hit in one or more screens of this group.
D2 ag-1 = HTS Assay for Allosteric Agonists of the Human D2 Dopamine Receptor: Primary Screen for Agonists; D(2) dopamine receptor (Homo sapiens), P14416; HEK293 T-REx D2 cells, calcium flux agonist mode; activation, % at 2 µM; 0.53% of 340,000 active; AID 485358, 2010;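 active means activation over 3 SD above normal in the single-dose calcium agonist read, cut at about 30% in these data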; further: 0% is about no effect
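Agonism scored from kinetic calcium signal (1 read/sec, 180 s) following compound pin transfer, after a 10 s baseline. Cells: HEK293 Trex line expressing inducible D2 receptor coupled to calcium, dye-loaded after overnight culture at 30 C.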
D2 PAM-1 = Beta-Arrestin HTS for Positive Allosteric Modulators of the Human D2 Dopamine Receptor: Potentiators; potentiation, % (no concentration beside the values); DiscoveRx D2 beta-arrestin cells, luminescence, 90 min; 100% = 57 uM dopamine signal; 0.23% of 360,000 active; D(2) dopamine receptor (Homo sapiens), P14416; AID 624464, 2012; in the data active means potentiation above about 50%; inconclusive means mostly about 30% to 49%
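PathHunter beta-arrestin assay in DiscoveRx D2 cells. Compounds were added with an EC20 of dopamine (50 nM final) for 90 min at 37 deg C. Luminescence was read 1 h after detection reagent, with 57 uM dopamine as the EC100 control.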
D2 antagonist = HTS Assay for Allosteric Antagonists of the Human D2 Dopamine Receptor: Primary Screen for Antagonists; D(2) dopamine receptor (Homo sapiens), P14416; HEK293 TREx D2 cells, calcium flux, dopamine EC80; inhibition, % at 10 µM; 2% of 340,000 active; AID 485344, 2010; in the data active means inhibition above about 30%; inactive means below that, where a call was filed; further: 0% is about no effect
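Measurement of antagonist activity uses fluorescent calcium dye in inducible HEK293 T-REx D2 cells: 10 s baseline, compound addition with 180 s read, EC80 dopamine addition with a further 180 s read.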
D2 PAM-2 = HTS Assay for Positive Allosteric Modulators of the Human D2 Dopamine Receptor: Primary Screen for Potentiators; D(2) dopamine receptor (Homo sapiens), P14416; HEK293 T-REx D2, calcium flux, EC20 dopamine potentiation; potentiation, % at 10 µM; 0.34% of 340,000 active;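 active means potentiation over 3 SD above the plate norm, cut at about 30% in these data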; further: 0% is about no effect
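Calcium flux readout, no-wash dye, 1 read/s. Inducible HEK293 Trex D2 line, overnight 30 C. Compound alone 180 s (agonist flags), then EC20 dopamine, another 180 s to score potentiation.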
D2 ag-2 = Beta-Arrestin HTS for Positive Allosteric Modulators of the Human D2 Dopamine Receptor: Agonists; DiscoveRx PathHunter D2 beta-arrestin, luminescence, 90 min; 100% = 57 uM dopamine signal; activation, % (test concentration not listed); 0.084% of 360,000 active; AID 624465, 2012; in the data active means activation above about 40%; inconclusive means between about 15% and that limit
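DiscoveRx PathHunter D2 beta-arrestin cells (2,100/well) attached overnight, then compound-stimulated 90 min at 37 C in HBSS/10 mM HEPES/0.1% Tween-20 buffer; beta-galactosidase complementation read by luminescence after 1 h at ambient temperature. Dopamine 57 uM final (EC100) as control.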
D3 ag = qHTS of D3 Dopamine Receptor Agonist: D3 Dopamine Receptor B-arrestin Agonist Confirmatory Assay | shares compounds with D2 ag-1 | DiscoveRx D3 beta-arrestin cells, luminescence, 90 min | Potency, µM (highest dose often 76.9 µM), without a hit: at the highest dose activation, hits mostly activators | 4% of 2,300 active;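 further: potency means the concentration at half of the fitted maximal effect; 100% = dopamine control response; nearly all actives have a fitted effect of over 70% in size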
Target sequence (P35462 whole entry, looked up): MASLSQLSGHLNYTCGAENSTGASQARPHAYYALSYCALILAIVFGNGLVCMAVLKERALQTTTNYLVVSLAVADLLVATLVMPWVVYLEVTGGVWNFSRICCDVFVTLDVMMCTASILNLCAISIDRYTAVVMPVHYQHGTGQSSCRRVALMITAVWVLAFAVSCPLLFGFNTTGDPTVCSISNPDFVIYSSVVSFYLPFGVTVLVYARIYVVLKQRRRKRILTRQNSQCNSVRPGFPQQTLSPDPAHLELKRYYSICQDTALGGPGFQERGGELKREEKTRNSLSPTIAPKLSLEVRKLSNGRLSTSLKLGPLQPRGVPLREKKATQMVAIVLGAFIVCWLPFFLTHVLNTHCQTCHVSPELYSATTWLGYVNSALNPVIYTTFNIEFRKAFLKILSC
D2 ag-3 = qHTS of D3 Dopamine Receptor Agonist: D2 Dopamine Receptor B-arrestin Agonist Counterscreen | Potency, µM (top dose mostly 76.9 µM), inactives show top-dose activation, hits mostly activators | shares compounds with D2 ag-1 | 5.9% of 2,300 active | DiscoveRx PathHunter D2 beta-arrestin, luminescence, 90 min; response scale: percent relative to full dopamine signal; further: potency means the concentration at half of the fitted maximal effect; % of control where 0% means no effect; nearly all actives have a fitted effect of over 70% in size
The depositor's hits bear a star; ? = inconclusive; . = no result given. Unless noted, the call rests on the fitted dose curve; in most records, active means well fitted activation curve with a large enough effect; inconclusive means small, poorly fitted or top-dose-only effect; inactive means flat fitted curve, though single readings scatter.

SMILES	D2 ag-1	D2 PAM-1	D2 antagonist	D2 PAM-2	D2 ag-2	D3 ag	D2 ag-3
CN(c1nnc(NC(=O)Nc2ccc(Br)cc2)s1)C1CCCCC1	0	.	.	0	.	.	.
Cc1ccccc1C(=O)Nc1nnc(SC(C)C)s1	18	-29	29	-3	1	-3%	-1%
COc1ccc(OCCN2CCN(C(=O)c3ccc(OC)cc3)CC2)cc1	42*	-7	13	-10	3	0.45µM*	18%
Cc1ccc(NC(=O)C2CCCN(S(=O)(=O)c3cccs3)C2)c(C)c1 (configuration not stated)	0	.	.	16	.	.	.
Brc1ccc(CN2CCN(c3ccccn3)CC2)s1	70*	?	69*	-12	70*	?	3.5µM*
Cc1cccc(Nc2nc(N)nc(CN3CCN(c4ccccc4)CC3)n2)c1	71*	?	51*	-28	?	28%	?
CC(COc1ccccc1)NC(C)C(O)c1ccc(O)cc1 (configuration not stated)	77*	-21	90*	-27	13	2%	16%
COc1ccc(NC(=O)C(=O)NCC(c2cccnc2)N2CCc3ccccc3C2)cc1 (configuration not stated)	-1	.	.	-3	.	.	.
CCOCCCn1c(=S)[nH]c2cc(C(=O)NCCN(CC)CC)ccc2c1=O	.	1	.	-12	9	-8%	12%
CCOc1ccc(C(=O)c2cn(CC(=O)Nc3ccc(C)c(C)c3)c3ccc(OCC)cc3c2=O)cc1	0	.	.	-4	.	.	.
CCOc1ccc(NC(=O)CN2C(=O)C(c3ccccc3)=NC23CCC(C)CC3)cc1 (configuration not stated)	2	.	.	-3	.	.	.
CCCn1c2ccccc2c2cnn(CC(=O)NCCCN3CCN(c4ccccc4)CC3)c(=O)c21	22	-32	88*	-25	0	17%	9%
Cc1ccc(NC(=O)OCCN2CCN(Cc3ccccc3)CCC2=O)cc1	50*	-5	43*	-12	0	8%	?
COC(=O)c1ccccc1S(=O)(=O)N1CCC(NC(=O)c2ccccc2)CC1	0	-5	-13	3	-3	.	.
O=C(O)CCCC(=O)Nc1nc(-c2ccccc2)cs1	-1	-2	-4	-9	-3	.	.
CCCc1ccc(OCC(O)CN2CCN(c3ccccn3)CC2)cc1 (configuration not stated)	78*	-11	74*	-20	?	1.3µM*	?
Cc1ccc(OCc2nc(-c3ccc(C(=O)N4CCN(c5ccccc5F)CC4)cc3)oc2C)cc1	1	.	.	-7	.	.	.
COc1ccc(NC(=O)CCCc2nnc3n(C(C)C)c(=O)c4sccc4n23)cc1Cl	0	.	.	-5	.	.	.
COc1ccccc1OCC(=O)NCCS(=O)(=O)N1CCN(c2ccccc2)CC1	44*	15	62*	-14	?	?	?
COc1ccccc1NC(=O)C(Cc1ccccc1)NS(=O)(=O)c1cccc2nsnc12 (configuration not stated)	1	.	.	9	.	.	.
O=C(/C=C/c1ccc(F)cc1)NC(=S)N1CCN(c2ccccn2)CC1	35*	-7	-15	-21	5	5%	11%
